Records with an inconclusive call do not appear. The source made the active and inactive calls. The call rests on the fitted dose curve; in most records, active means well fitted activation curve with a large enough effect; inconclusive means small, poorly fitted or top-dose-only effect; inactive means flat fitted curve, though single readings scatter.
Assay: Cellular Toxicity (caspase-3) H-4-II-E (AID 663);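 further: cells exposed to compound for 16 hr before readout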
Details: H-4-II-E rat hepatoma, scaled: DMSO 0%, 100 µM tamoxifen 100%; series mostly up to 92.2 µM
Source text: NIH Chemical Genomics Center [NCGC]
NIH Molecular Libraries Screening Centers Network [MLSCN]
National Institutes of Environmental Health Sciences [NIEHS]
National Toxicology Program [NTP]
We have developed a 1536-well cell-based assay for quantitative high throughput screening (qHTS) against a number of cell lines to determine in vitro caspase 3/7 of small molecules. This particular assay uses the H-4-II-E cell line which is derived from rat hepatoma.
NCGC Assay Protocol Summary:
The Caspase-Glo 3/7 assay (Promega) is a homogeneous method to measure caspase-3 and caspase-7 activities in cultured cells. The quantitation of caspase 3/7 activity is based on the cleavage of a peptide-aminoluciferin substrate. After caspase cleaves the substrate the free aminoluciferin is liberated and serves as the substrate of luciferase, which generates the light. The luminescent signal is proportional to amount of caspase 3/7 activity present.
Using the Caspase-Glo 3/7 assay, the amount of caspase 3/7 activity was measured in the H-4-II-E cell line with complete culture medium following compound treatment for 16 hours. The assay was performed in opaque white 1536-well plates. In the screen, tamoxifen and doxorubicin were used as positive controls. Library compounds were measured for their ability to cause the activation of caspase 3/7 in the cell line, as reflected by an increase in luminescence signal, in a concentration-dependent manner. Data were normalized to the controls for basal activity (DMSO only) and 100% stimulation (100 uM tamoxifen). AC50 values were determined from concentration-response data modeled with the standard Hill equation.
qHTS protocol for caspase 3/7 assay in H-4-II-E cells
[Step] [Parameter] [Value] [Description]
1. Reagent; 5 uL; 1500 H-4-II-E cells/well
2. Time; 5 hr; 37 °C incubation
4. Controls; 23 nL; Tamoxifen 0.23 uM to 100 uM & Doxorubicin 7.0 pM to 100 uM
5. Time; 16 hr; 37 °C incubation
6. Reagent; 5 uL; Caspase-Glo 3/7 reagent
7. Time; 20 min; Room Temperature
8. Detection; Luminescence; Viewlux plate reader
Keywords: caspase 3/7, apoptosis, H-4-II-E cell line, luminescence, NTPHTS, NTPHTS_NCGC, NIEHS, EPA, DSSTox, MLSMR, MLSCN, NIH Roadmap, qHTS, NCGC

With `NC(N)=O` as the compound, how does the outcome read?
Its outcome is “inactive”.

For `COC(=O)c1ccccc1O`, which outcome is on record?
The outcome was “inactive”.

With `CO` as the compound, how does the outcome read?
Its outcome is “inactive”.

For `CC(C)O`, which outcome is on record?
Its outcome is “inactive”.

For `C[C@H]1O[C@@H](O[C@H]2[C@@H](O)C[C@H](O[C@H]3[C@@H](O)C[C@H](O[C@H]4CC[C@@]5(C)[C@H](CC[C@@H]6[C@@H]5C[C@@H](O)[C@]5(C)[C@@H](C7=CC(=O)OC7)CC[C@]65O)C4)O[C@@H]3C)O[C@@H]2C)C[C@H](O)[C@@H]1O`, which outcome is on record?
Its outcome is “inactive”.

For `C[C@H](CCC(=O)O)[C@H]1CC[C@H]2[C@@H]3CC[C@@H]4C[C@H](O)CC[C@]4(C)[C@H]3C[C@H](O)[C@]12C`, which outcome is on record?
The outcome was “inactive”.

Which outcome does the source give for `CC(C)(C)CC(C)(C)c1ccc(OCCO)cc1` here?
Its outcome is “inactive”.

Which outcome does the source give for `OCc1ccccc1` here?
Its outcome is “inactive”.

Which outcome does the source give for `Cc1ccc(S(=O)(=O)O)cc1C` here?
Its outcome is “inactive”.

With `Nc1nccs1` as the compound, how does the outcome read?
The outcome was “inactive”.

With `Nc1ncnc2c1ncn2[C@H]1CC[C@@H](CO)O1` as the compound, how does the outcome read?
The outcome was “inactive”.

For `OB(O)O`, which outcome is on record?
The outcome was “inactive”.

For `[O-][N+](=Nc1ccccc1)c1ccccc1`, which outcome is on record?
Its outcome is “inactive”.

Which outcome does the source give for `OC[C@H]1O[C@@H]2O[C@H]3[C@H](O)[C@@H](O)[C@@H](O[C@H]4[C@H](O)[C@@H](O)[C@@H](O[C@H]5[C@H](O)[C@@H](O)[C@@H](O[C@H]6[C@H](O)[C@@H](O)[C@@H](O[C@H]7[C@H](O)[C@@H](O)[C@@H](O[C@H]1[C@H](O)[C@H]2O)O[C@@H]7CO)O[C@@H]6CO)O[C@@H]5CO)O[C@@H]4CO)O[C@@H]3CO` here?
Its outcome is “inactive”.

With `CCCCC` as the compound, how does the outcome read?
The outcome was “inactive”.

For `ClC(Cl)Cl`, which outcome is on record?
Its outcome is “inactive”.

For `CCOC(C)OCC`, which outcome is on record?
The outcome was “inactive”.

Which outcome does the source give for `Cc1ncc[nH]1` here?
The outcome was “inactive”.

For `O=P(O)(O)O`, which outcome is on record?
The outcome was “inactive”.

Which outcome does the source give for `c1ccc2ccccc2c1` here?
The outcome was “inactive”.

For `C/C=C/C=C/C(=O)O`, which outcome is on record?
Its outcome is “inactive”.

Which outcome does the source give for `CC/C=C\C/C=C\C/C=C\CCCCCCCC(=O)O` here?
The outcome was “inactive”.

With `Nc1ccc(N=Nc2ccccc2)c(N)n1` as the compound, how does the outcome read?
Its outcome is “inactive”.

Which outcome does the source give for `NCCN` here?
The outcome was “inactive”.

Which outcome does the source give for `Oc1cccc(O)c1O` here?
Its outcome is “inactive”.

Which outcome does the source give for `CC[C@H]1OC(=O)[C@H](C)[C@@H](O[C@H]2C[C@@](C)(OC)[C@@H](O)[C@H](C)O2)[C@H](C)[C@@H](O[C@@H]2O[C@H](C)C[C@H](N(C)C)[C@H]2O)[C@](C)(O)C[C@@H](C)CN(C)[C@H](C)[C@@H](O)[C@]1(C)O` here?
Its outcome is “inactive”.

Which outcome does the source give for `CO/N=C(/C(=O)N[C@@H]1C(=O)N2C(C(=O)O)=C(COC(N)=O)CS[C@H]12)c1ccco1` here?
Its outcome is “inactive”.

Which outcome does the source give for `CC1=CC(=O)NS(=O)(=O)O1` here?
The outcome was “inactive”.

For `OCC(O)CO`, which outcome is on record?
The outcome was “inactive”.

Which outcome does the source give for `O=c1n(CC2CO2)c(=O)n(CC2CO2)c(=O)n1CC1CO1` (centres undefined) here?
Its outcome is “inactive”.

For `O.O.O.O.O.O.O.O=S(=O)([O-])[O-].[Co+2]`, which outcome is on record?
Its outcome is “inactive”.

With `C[C@H](CCC(=O)O)[C@H]1CC[C@H]2[C@@H]3[C@H](O)C[C@@H]4C[C@H](O)CC[C@]4(C)[C@H]3C[C@H](O)[C@]12C` as the compound, how does the outcome read?
The outcome was “inactive”.

Which outcome does the source give for `CCCCO` here?
Its outcome is “inactive”.

For `OCl`, which outcome is on record?
Its outcome is “inactive”.

— PubChem BioAssay (NCATS)
